Screens: PubChem, The Scripps Research Institute Molecular Screening Center
An excerpt weighted towards active compounds, which were near 3.4% of everything screened.
TEAD-YAP block: TEAD-YAP interaction inhibition; HEK-TIYL cells, TEAD-Gal4/YAP UAS-luciferase luminescence; inhibition, % at 9.12 µM; 640,000 tested, 1.4% active; in the data active = inhibition above about 32%;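 also: 0% = median of test compound wells and 100% = reference inhibitor wells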
GPR151 activ: human GPR151 activation. Q8TDV0. PathHunter beta-arrestin GPR151 cells, luminescence. activation, % at 11.2 µM. 650,000 tested, 1% active. AID 1508602; in the data active = activation above about 4.9%;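 also: 0% = median of compound wells and 100% = cells with positive control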
FBW7 activator: human FBW7 E3 ligase activation, primary screen. Q969H0. AlphaScreen FBW7–phospho-cyclin E peptide binding, activator screen. normalized activity (activation), % at 26.1 µM. 650,000 tested, 0.13% active; in the data active = normalized activity above about 1.9%;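 also: purified mutant Fbw7 with reduced substrate affinity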
Target sequence (Q969H0 whole entry, looked up): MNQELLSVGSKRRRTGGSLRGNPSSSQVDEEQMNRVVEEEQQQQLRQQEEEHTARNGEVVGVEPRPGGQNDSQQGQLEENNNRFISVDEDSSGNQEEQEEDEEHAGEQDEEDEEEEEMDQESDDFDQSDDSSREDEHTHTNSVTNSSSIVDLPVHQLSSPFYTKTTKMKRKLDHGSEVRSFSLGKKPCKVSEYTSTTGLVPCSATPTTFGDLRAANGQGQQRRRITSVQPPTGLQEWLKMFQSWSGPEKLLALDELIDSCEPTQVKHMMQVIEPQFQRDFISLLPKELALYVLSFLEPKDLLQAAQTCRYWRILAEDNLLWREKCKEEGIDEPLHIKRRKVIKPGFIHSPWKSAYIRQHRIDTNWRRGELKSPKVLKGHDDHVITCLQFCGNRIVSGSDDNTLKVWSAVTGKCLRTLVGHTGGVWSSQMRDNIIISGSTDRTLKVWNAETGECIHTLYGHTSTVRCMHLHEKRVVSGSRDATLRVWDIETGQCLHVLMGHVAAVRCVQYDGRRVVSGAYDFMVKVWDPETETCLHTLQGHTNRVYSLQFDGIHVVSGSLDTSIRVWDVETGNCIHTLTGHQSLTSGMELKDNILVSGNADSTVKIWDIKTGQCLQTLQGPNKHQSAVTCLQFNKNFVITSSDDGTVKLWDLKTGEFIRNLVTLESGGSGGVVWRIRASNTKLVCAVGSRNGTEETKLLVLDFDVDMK
MITF primary: inhibitors of human MITF; AID 1259374; 650,000 tested, 0.91% active; AlphaScreen MITF homodimerization, bead proximity signal; O75030; inhibition, % at 2.6 µM; in the data active = inhibition above about 50%;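 also: 0% = vehicle wells with protein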
The depositor's hits bear a star.

Screening N#Cc1c(-c2ccccc2F)c(C#N)c2nc3ccccc3n2c1N returned TEAD-YAP block 42*, GPR151 activ 0, FBW7 activator 0 and MITF primary -15.
Screening O=C(CSc1ccc(-c2ccccn2)nn1)Nc1ccc(F)c(F)c1 returned TEAD-YAP block -1, GPR151 activ -2, FBW7 activator -2 and MITF primary 17.
For OCCC1CCCCN1c1ccnc2c(-c3cccc(F)c3)cnn12 (configuration not stated) the results were TEAD-YAP block 93*, GPR151 activ 0, FBW7 activator 0 and MITF primary -18.
`CCN1CCN(CCCOc2ccccc2F)CC1` gave TEAD-YAP block 1, GPR151 activ 0, FBW7 activator 0 and MITF primary 33.
Screening CCOc1ccc(/C=N/n2c(C)nc3ccccc3c2=O)cc1 returned TEAD-YAP block 0, GPR151 activ -1, FBW7 activator 0 and MITF primary -4.
Screening CCOC(=O)Cn1c(=O)c2c(nc3n2CC(C)CN3C2CCCCC2)n(C)c1=O (configuration not stated) returned TEAD-YAP block -3, GPR151 activ 1, FBW7 activator 0 and MITF primary -2.
`COc1ccccc1N1CCN(c2ncc(C(=O)NCc3cccnc3)c3ccccc23)CC1` gave TEAD-YAP block 37*, GPR151 activ 0, FBW7 activator 0 and MITF primary -11.
O=C(Nc1ccccc1C(F)(F)F)NC1(C(F)(F)F)Oc2ccc(Cl)cc2O1 (configuration not stated) was read as TEAD-YAP block -5, GPR151 activ -1, FBW7 activator 1 and MITF primary 0.
`O=C(N/N=C/c1ccccc1O)c1cccc2cc[nH]c12` gave TEAD-YAP block 81*, GPR151 activ 2, FBW7 activator -1 and MITF primary 5.
Cc1cc(I)cnc1NC(=O)c1ccccc1[N+](=O)[O-] was read as TEAD-YAP block 58*, GPR151 activ 0, FBW7 activator 0 and MITF primary 7.
`Cc1cc(=O)[nH]c(N/N=C/c2ccc(O)cc2O)n1` gave TEAD-YAP block 2, GPR151 activ 1, FBW7 activator -1 and MITF primary 76*.
For CCOC(=O)c1cc2c(=O)n3ccccc3nc2n(CCOC)c1=NC(=O)C1CCCCC1 the results were TEAD-YAP block 37*, GPR151 activ -2, FBW7 activator 0 and MITF primary -3.
O=C(CSc1n[nH]c(=O)n1Cc1ccccc1)Nc1ccc(Br)cc1F was read as TEAD-YAP block 34*, GPR151 activ 3, FBW7 activator 0 and MITF primary -1.
CCc1ccccc1NC(=O)Cn1c(-c2nonc2N)nc2ccccc21 was read as TEAD-YAP block 7, GPR151 activ 1, FBW7 activator 0 and MITF primary -1.
For Cc1ccc(C2/C(=C(/O)c3ccc(Br)cc3)C(=O)C(=O)N2CCCn2ccnc2)cc1 (configuration not stated) the results were TEAD-YAP block 8, GPR151 activ -1, FBW7 activator 0 and MITF primary 1.
For COc1cc(C2C(C(N)=O)=C(C)Nc3ncnn32)cc(OC)c1OC (configuration not stated) the results were TEAD-YAP block 6, GPR151 activ 1, FBW7 activator 0 and MITF primary -1.
Screening O=C(Nc1nnc(-c2cccnc2)s1)c1ccccc1F returned TEAD-YAP block 4, GPR151 activ 1, FBW7 activator 0 and MITF primary 1.
For Cc1ccccc1C(=O)N1CCN(c2oc(/C=C/c3ccc(F)cc3)nc2C#N)CC1 the results were TEAD-YAP block -3, GPR151 activ -1, FBW7 activator 1 and MITF primary 13.
O=C(O)c1cccc2c1NC(c1cccc(Br)c1)C1CC=CC21 (configuration not stated) was read as TEAD-YAP block 8, GPR151 activ 1, FBW7 activator 0 and MITF primary 24.
Cc1c(C(=O)OC(C)C)[nH]c2c1C(=O)CC(c1ccccc1)C2 (configuration not stated) was read as TEAD-YAP block 51*, GPR151 activ 0, FBW7 activator 0 and MITF primary 1.
`Cc1cc(Nc2cc3ccccc3cc2O)n2ncnc2n1` gave TEAD-YAP block 65*, GPR151 activ -1, FBW7 activator 0 and MITF primary -3.
Cc1sc2nc(SCC(N)=O)[nH]c(=O)c2c1C was read as TEAD-YAP block -6, GPR151 activ 0, FBW7 activator 0 and MITF primary -2.
For CC1CCC(C(C)C)C(OC(=O)Cn2c(-c3ccccc3)[n+](C)c3ccccc32)C1 (configuration not stated) the results were TEAD-YAP block 83*, GPR151 activ 1, FBW7 activator 0 and MITF primary 4.
CCCCOc1ccc(C(=O)NO)cc1OC was read as TEAD-YAP block 40*, GPR151 activ -1, FBW7 activator 0 and MITF primary -7.
O=C(COC(=O)c1ccc([N+](=O)[O-])o1)NC(=O)Nc1ccc2c(c1)OCCO2 was read as TEAD-YAP block 37*, GPR151 activ 0, FBW7 activator 0 and MITF primary -3.
Screening O=C(NCCc1ccc(O)cc1)c1cc(N2CCN(Cc3ccc4c(c3)OCO4)CC2)nc2ccccc12 returned TEAD-YAP block 48*, GPR151 activ 0, FBW7 activator 0 and MITF primary 12.
For O=C1NC(=O)N(Cc2ccco2)C(=O)/C1=C\C=C\c1ccccc1 the results were TEAD-YAP block 6, GPR151 activ 0, FBW7 activator 0 and MITF primary 54*.
`c1cc(-n2cnc3c(NC4CC4)nc(N4CCC(N5CCOCC5)CC4)nc32)cs1` gave TEAD-YAP block 46*, GPR151 activ -1, FBW7 activator 0 and MITF primary 10.
`Cn1nccc1-c1ccc2cnc(Nc3ccc(-n4cnc(N5CCOCC5)n4)cc3)nc2c1` gave TEAD-YAP block -17, GPR151 activ 0, FBW7 activator 0 and MITF primary 1.
Screening O=C1c2ccccc2C(=O)c2c1oc1c3c(ccc21)OCN(CCCN1CCOCC1)C3 returned TEAD-YAP block 81*, GPR151 activ -1, FBW7 activator 0 and MITF primary 22.
For COc1cc(OC)c(C2SCCN2S(=O)(=O)c2ccc(C)cc2)cc1OC (configuration not stated) the results were TEAD-YAP block -2, GPR151 activ -1, FBW7 activator 0 and MITF primary 7.
CCn1c(-c2ccc(F)cc2)csc1=Nc1cc(OC)c(Cl)cc1OC was read as TEAD-YAP block 33*, GPR151 activ 2, FBW7 activator -1 and MITF primary 28.
`COCc1cc(CN(C)C2CCCCC2)c(O)c2ncccc12` gave TEAD-YAP block 74*, GPR151 activ 0, FBW7 activator -2 and MITF primary 67*.
CC(=O)Nc1ccc(Nc2nc(Nc3ccccc3)nc3c2ncn3-c2ccccc2)cc1 was read as TEAD-YAP block 46*, GPR151 activ 3, FBW7 activator 0 and MITF primary 2.
